The values below come from PubChem BioAssay.

Assay [1] concerns the target Cell division control protein 42 homolog (Homo sapiens) (UniProt P60953). Nature of the assay: inhibition of fluorescent GTP binding to constitutively active Cdc42 – biochemical, multiplex bead flow cytometry, Bodipy-FL-GTP, dose response (AID 1333;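 active means fitted half-maximal concentration within the tested dose range, moderate curve steepness, a statistically real signal drop, and little compound fluorescence or tag-binding interference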). For orientation: A flow cytometer gives signals particle by particle.
For assay [2] the target is unchanged. Nature of the assay: inhibition of fluorescent GTP binding to wildtype Cdc42 – biochemical, multiplex bead flow cytometry, Bodipy-FL-GTP, dose response (AID 1334). Particulars: bead-based flow cytometry, Bodipy-FL-GTP binding to GST-Cdc42; at 100 µM (top of the series) unless noted.
For assay [3], the target named is GTPase HRas (Homo sapiens) (UniProt P01112). Kind of assay: Ras wt fluorescent GTP loading blockade – biochemical, wildtype, multiplex bead flow cytometry, dose response (AID 1335;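 active means fitted half-maximal concentration within 10 nM to 100 µM, steepness 0.5 to 2, significant signal drop, low assay interference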). Particulars: bead-based flow cytometry, Bodipy-GTP binding to GST-Ras; at 100 µM (top of the series) unless noted.
In assay [4] the test system is Ras-related protein Rab-7a (dog), GTP binding. Kind of assay: blockers of fluorescent GTP binding to Rab7 – biochemical, wildtype, multiplex bead flow cytometry, dose response (AID 1336; call rule not given here).
The target of assay [5] is Ras-related C3 botulinum toxin substrate 1 (Homo sapiens) (UniProt P63000). Nature of the assay: inhibition of wildtype Rac1 nucleotide loading – biochemical, multiplex bead flow cytometry, dose response (AID 1340;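 active means dose curve with midpoint inside tested range, moderate steepness, plateau gap beyond fit error, low compound glow and bead-link interference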). Particulars: GST-Rac1 beads, Bodipy-FL-GTP binding; at 100 µM (top of the series) unless noted.
Assay [6] concerns the target GTPase HRas (Homo sapiens) (UniProt P01112). Kind of assay: blockade of GTP loading onto mutant Ras – biochemical, activated mutant, multiplex bead flow cytometry, dose response (AID 1341;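 active means dose-response curve with midpoint inside the tested range, moderate steepness, significant amplitude and little compound fluorescence or bead-attachment interference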;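 further: GST-tagged constitutively activated Ras mutant immobilized on beads and multiplexed with other GTPases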).

Molecules are shown by their SMILES. For part of these data: Results with a measured potency or affinity are listed apart. Active and inactive are the calls of the source.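 How the source made its calls, unless noted: active means fitted half-maximal concentration within the tested range, moderate curve steepness, significant signal drop, and little compound fluorescence or bead-linkage interference; inactive means the rest.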

Sequence of GTPase HRas (Homo sapiens) (P01112 whole entry, looked up): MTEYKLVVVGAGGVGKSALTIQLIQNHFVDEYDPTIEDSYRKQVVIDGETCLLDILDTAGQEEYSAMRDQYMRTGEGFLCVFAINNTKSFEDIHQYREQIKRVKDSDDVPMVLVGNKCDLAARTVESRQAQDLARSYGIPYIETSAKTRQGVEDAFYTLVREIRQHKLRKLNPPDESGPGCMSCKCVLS
Sequence of Cell division control protein 42 homolog (Homo sapiens) (P60953 whole entry, looked up): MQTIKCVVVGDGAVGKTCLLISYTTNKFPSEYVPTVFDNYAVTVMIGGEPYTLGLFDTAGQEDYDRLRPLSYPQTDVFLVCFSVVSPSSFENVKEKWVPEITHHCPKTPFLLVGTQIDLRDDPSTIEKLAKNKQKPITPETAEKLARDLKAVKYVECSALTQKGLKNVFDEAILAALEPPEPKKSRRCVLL

On to `CCOC(=O)c1ccc2ncc(-c3ccccc3)nc2c1`, for which the result in assay [1], in assay [4] and in assay [6] was inactive. Further, the fluorescence, percent of control (lower = inhibition) in assay [2] came to 33.5%. The molecule also showed a GTP binding, percent of control in assay [3] of 79.4%. This molecule gave a GTP binding signal, raw median fluorescence (lower = inhibition) (MCF (arbitrary fluorescence units)) in assay [5] of 259.

Take `Cc1cccc(CCSc2ncccc2C(=O)O)c1`: the outcome in assay [1], in assay [4] and in assay [6] was inactive. Further, the fluorescence, percent of control (lower = inhibition) in assay [2] is 119%. The GTP binding, percent of control in assay [3] was found to be 320%. In addition, the GTP binding signal, raw median fluorescence (lower = inhibition) (MCF (arbitrary fluorescence units)) in assay [5] was 97.

For the molecule `COC(=O)c1cn(CCOc2ccccc2)c2ccccc12`, the call in assay [1], in assay [4] and in assay [6] was inactive. In assay [2], the fluorescence, percent of control (lower = inhibition) was determined as 34.2%. This molecule also registered a GTP binding, percent of control in assay [3] of 83%. This molecule yielded a GTP binding signal, raw median fluorescence (lower = inhibition) (MCF (arbitrary fluorescence units)) in assay [5] of 225.

Regarding `Cc1cc(C)n2nc(C(=O)Nc3cccc(S(=O)(=O)N4CCCC4)c3)nc2n1`, the molecule was classed as inactive in assay [1], in assay [4] and in assay [6]. Moreover, the fluorescence, percent of control (lower = inhibition) in assay [2] is 33.5%. Further, in assay [3], the GTP binding, percent of control turned out to be 78.7%. In assay [5], the GTP binding signal, raw median fluorescence (lower = inhibition) (MCF (arbitrary fluorescence units)) came to 227.

With `O=C(O)c1cc(N2N=C(C(F)(F)F)/C(=C/C=C/c3ccco3)C2=O)ccc1Cl`, the molecule was called inactive in assay [1], in assay [4] and in assay [6]. Further, the fluorescence, percent of control (lower = inhibition) in assay [2] worked out at 22.4%. In addition, in assay [3], the GTP binding, percent of control worked out at 69.8%. The GTP binding signal, raw median fluorescence (lower = inhibition) (MCF (arbitrary fluorescence units)) in assay [5] came out at 174.

With `CC1=C(C(=O)Nc2ccccc2)C(c2ccc(Cl)cc2)n2c(s/c(=C/c3cccc(OCC(=O)O)c3)c2=O)=N1` (stereo not given), the molecule was classed as inactive in assay [1], in assay [4] and in assay [6]. Besides, in assay [2], the fluorescence, percent of control (lower = inhibition) came to 26.5%. This molecule displayed a GTP binding, percent of control in assay [3] of 75.3%. Moreover, the GTP binding signal, raw median fluorescence (lower = inhibition) (MCF (arbitrary fluorescence units)) in assay [5] was determined as 176.

Turning to `O=c1c2ccccc2nc2c3ccccc3c(NCc3ccccn3)nn12`, the outcome in assay [1], in assay [4] and in assay [6] was inactive. Besides, the fluorescence, percent of control (lower = inhibition) in assay [2] came out at 33.4%. The molecule also came in with a GTP binding, percent of control in assay [3] of 68.8%. The GTP binding signal, raw median fluorescence (lower = inhibition) (MCF (arbitrary fluorescence units)) in assay [5] stood at 167.

Regarding `OCCC1CN(Cc2ccccc2O)CCN1CCc1ccccc1` (stereo not given), the molecule was called inactive in assay [1], in assay [4] and in assay [6]. For the same molecule, the fluorescence, percent of control (lower = inhibition) in assay [2] stood at 34.2%. The molecule further yielded a GTP binding, percent of control in assay [3] of 82.7%. The GTP binding signal, raw median fluorescence (lower = inhibition) (MCF (arbitrary fluorescence units)) in assay [5] came to 255.

As for `O=C(CCc1nnc(-c2ccc3c(c2)OCO3)o1)N1CCC(c2ccc(F)cc2)C1` (stereo not given), the result in assay [1], in assay [4] and in assay [6] was inactive. The fluorescence, percent of control (lower = inhibition) in assay [2] stood at 36.1%. In assay [3], this molecule registered a GTP binding, percent of control of 88.1%. In assay [5], this molecule gave a GTP binding signal, raw median fluorescence (lower = inhibition) (MCF (arbitrary fluorescence units)) of 303.

Take `CC(=O)Nc1ccc(N2C(=O)c3ccc(C(=O)Nc4nnc(SCc5ccc(F)cc5)s4)cc3C2=O)cc1`: the molecule was called inactive in assay [1], in assay [4] and in assay [6]. Moreover, the fluorescence, percent of control (lower = inhibition) in assay [2] was found to be 43.1%. In assay [3], this molecule came in with a GTP binding, percent of control of 92.1%. The GTP binding signal, raw median fluorescence (lower = inhibition) (MCF (arbitrary fluorescence units)) in assay [5] amounted to 253.

As to `Cc1ccc(C)c(N2CCN(C(=O)CN(C)S(=O)(=O)c3ccc4c(c3)CCC(=O)N4)CC2)c1`, the molecule was classed as inactive in assay [1], in assay [4] and in assay [6]. Moreover, the fluorescence, percent of control (lower = inhibition) in assay [2] stood at 41.8%. The same molecule showed a GTP binding, percent of control in assay [3] of 65.9%. This molecule displayed a GTP binding signal, raw median fluorescence (lower = inhibition) (MCF (arbitrary fluorescence units)) in assay [5] of 156.

For the molecule `COc1ccccc1CNCc1sc(C(=O)O)cc1C`, the outcome in assay [1], in assay [4] and in assay [6] was inactive. In assay [2], the fluorescence, percent of control (lower = inhibition) came out at 61.8%. Further, in assay [3], the GTP binding, percent of control was determined as 85.7%. The molecule also had a GTP binding signal, raw median fluorescence (lower = inhibition) (MCF (arbitrary fluorescence units)) in assay [5] of 35.2.

Turning to `C=CCn1c(SCC(=O)Nc2ccc3c(c2)OCO3)nnc1-c1cc(Br)ccc1O`, the call in assay [1], in assay [4] and in assay [6] was inactive. Moreover, in assay [2], the fluorescence, percent of control (lower = inhibition) is 66.9%. The same molecule registered a GTP binding, percent of control in assay [3] of 84.9%. Further, the GTP binding signal, raw median fluorescence (lower = inhibition) (MCF (arbitrary fluorescence units)) in assay [5] was determined as 108.

As for `O=C(O)CSc1nc2ccccc2n1CCOc1ccccc1F`, the molecule was classed as inactive in assay [1], in assay [4] and in assay [6]. Besides, the fluorescence, percent of control (lower = inhibition) in assay [2] was determined as 58.4%. Further, in assay [3], the GTP binding, percent of control worked out at 90.3%. Also, the GTP binding signal, raw median fluorescence (lower = inhibition) (MCF (arbitrary fluorescence units)) in assay [5] was 37.2.

For the molecule `CCc1ccc(OCc2ccc(C(=O)O)o2)cc1`, the result in assay [1], in assay [4] and in assay [6] was inactive. Moreover, in assay [2], the fluorescence, percent of control (lower = inhibition) was found to be 60.7%. The molecule also came in with a GTP binding, percent of control in assay [3] of 90.3%. This molecule also returned a GTP binding signal, raw median fluorescence (lower = inhibition) (MCF (arbitrary fluorescence units)) in assay [5] of 35.2.
